Assay results reported in the antibiotic and cytotoxicity screens of Wong et al. (2023).
Among all 39,000 compounds or so, about 3,300 (8.5%) were called active. The list comes from a sample in which actives are over-represented; it also holds similar structures and randomly drawn compounds.

What follows are compounds tested on HepG2 (assay: cytotoxicity call (relative viability < 0.9)). Details: 10 µM.

Structure (SMILES)	cytotoxicity call
COC1C(O)CC(=O)OC(C)CC=CC=CC(OC2CCC(N(C)C)C(C)O2)C(C)CC(CC=O)C1OC1OC(C)C(OC2CC(C)(O)C(O)C(C)O2)C(N(C)C)C1O (configuration not stated)	active
C[C@H](CO)N1C[C@H](C)[C@H](CN(C)Cc2ccc(Cl)c(Cl)c2)OCCCC[C@H](C)Oc2ccc(NS(=O)(=O)c3ccc(F)cc3)cc2C1=O	inactive
CNC(=O)C[C@@H]1CC[C@@H]2[C@H](COC[C@@H](O)CN2C(=O)c2ccccn2)O1	inactive
C=C[C@](C)(O)CC/C=C(\C)C(=O)O[C@@H]1[C@@H](O[C@@](C)(C=C)CC/C=C(\C)C(=O)O[C@H]2C[C@@]3(C(=O)O[C@H]4OC[C@@H](O[C@H]5O[C@@H](CO)[C@@H](O)[C@@H](O[C@H]6O[C@@H](CO)[C@@H](O[C@H]7O[C@@H](CO)[C@@H](O)[C@@H](O)[C@@H]7O)[C@@H](O)[C@@H]6O)[C@@H]5O)[C@@H](O)[C@@H]4O)[C@@H](O)C[C@@]4(C)C(=CC[C@H]5[C@@]6(C)CC[C@@H](O[C@H]7O[C@@H](CO)[C@@H](O[C@H]8O[C@@H](CO)[C@@H](O)[C@@H](O[C@H]9OC[C@@H](O)[C@@H](O)[C@@H]9O)[C@@H]8O)[C@@H](O)[C@@H]7O)C(C)(C)[C@@H]6CC[C@@]54C)[C@@H]3CC2(C)C)OC[C@@H](O)[C@H]1O	active
C[C@@H]1CCCCO[C@@H](CN(C)Cc2ccc3c(c2)OCO3)[C@H](C)CN([C@@H](C)CO)C(=O)c2cc(NS(=O)(=O)c3ccc(F)cc3)ccc2O1	inactive
COc1ccc(CN(C)C[C@H]2OCCCC[C@@H](C)Oc3ccc(NS(=O)(=O)c4cccs4)cc3C(=O)N([C@H](C)CO)C[C@@H]2C)cc1	inactive
C[C@@H]1O[C@@H](O[C@@H]2[C@@H](O)[C@@H](O[C@@H]3O[C@@H](CO)[C@H](O)[C@H]3O)[C@H](OC(=O)[C@]34CCC(C)(C)C[C@H]3C3=CC[C@H]5[C@@]6(C)C[C@H](O)[C@H](O[C@@H]7O[C@@H](C)[C@H](O)[C@@H](O[C@@H]8OC[C@@H](O)[C@H](O)[C@H]8O[C@@H]8O[C@H](CO)[C@@H](O)[C@H](O)[C@H]8O)[C@H]7O)[C@@](C)(CO)[C@@H]6CC[C@@]5(C)[C@]3(C)C[C@H]4O)O[C@H]2C)[C@H](O)[C@H](O)[C@H]1O	active
C[C@H]1CN([C@@H](C)CO)C(=O)c2cccc(NC(=O)C3CCCCC3)c2O[C@@H]1CN(C)Cc1ccc(Cl)c(Cl)c1	active
COc1ccc(S(=O)(=O)Nc2ccc3c(c2)[C@@H]2C[C@H](CC(=O)NCC4CC4)O[C@H](CO)[C@@H]2O3)cc1	inactive
NCCc1cc2nc(-c3ccncc3)ccn2n1	inactive
C[C@@H]1CN([C@H](C)CO)C(=O)c2cccc(NC(=O)CCCCCC(=O)Nc3ccccc3N)c2O[C@@H]1CN(C)Cc1ccccc1	inactive
CCNC(=O)C[C@H]1C=C[C@@H](NC(=O)C2CCOCC2)[C@H](CO)O1	inactive
